PubChem BioAssay (NCI)
The panel holds about 83,000 compounds, 20% with a hit somewhere; the sample as a whole holds those more often.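 Step 1: grow cells in 96-well plates. Step 2: add test compound at a single concentration. Step 3: incubate 48 h. Step 4: record percent growth.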 Values without a mark were called inactive. Calls of active or inactive are those of the source. How the source made its calls: active means growth percent below 10; inactive means the rest.

What follows are compounds tested on SR leukemia (assay: NCI-60 one-dose screen, 48 h (100 = growth as untreated, 0 = no growth, -100 = all killed)). Settings: 10 µM unless noted.

Row | Structure (SMILES) | growth
1 | CCC(=O)Nc1nnc(Cc2ccc(OC)c(OC)c2)s1 | -18.1% (active)
2 | NC(=O)c1cc(Cl)ccc1NC(=O)COc1ccccc1 | 23%
3 | CCC12CCC3c4ccc(O)cc4CCC3C1CC(O)C2O (stereo not given) | 19.3%
4 | O=C1NC(=S)S/C1=C\c1cccc([N+](=O)[O-])c1 | 70.1%
5 | CCCCCn1c(=N)n(CC(O)COc2cccc(C)c2)c2ccccc21 (stereo not given) | 2.12% (active)
6 | Cn1c2ccccc2c2nn(C(=O)c3ccccc3)c(=O)nc21 | 93.7%
7 | N#CC1=C(N)Oc2cc(N)ccc2C1c1ccc(F)cc1 (stereo not given) | 20.5%
8 | COc1ccc(-c2c3c(N)c4c(nc3nc3c2c(C)nn3-c2ccccc2)CCCCC4)cc1 | 54.1%
9 | CC(C)OC1=C(Cl)C(=O)c2ccccc2C1=O | 9.89% (active)
10 | O=c1[nH]c(-c2ccccn2)nc2sc3c(c12)CCCCCC3 | 22.1%
11 | COc1c(O)c2c3c(c1OC)-c1ccccc1CC3N(S(=O)(=O)c1ccc(C)cc1)CC2 (stereo not given) | 9.8% (active)
12 | COc1cc(-c2nc3ccccc3o2)cc(CN2CCN(c3ccccc3)CC2)c1O | 45.1%
13 | O=C1/C(=C/c2ccccc2F)CNC/C1=C\c1ccccc1F | -2.72% (active)
14 | CN([N-]C(=O)CC(=O)[N-]N(C)C(=S)c1ccccc1)C(=S)c1ccccc1.[Cu+2] | -17.7% (active)
15 | COC(=O)c1ccc(C(=O)Nc2ccccc2N)cc1 | 67.1%
16 | FC(F)(F)c1cc(CNc2ncc(Br)c(Cl)n2)cc(C(F)(F)F)c1 | 85.8%
17 | COc1ccc(NC(=O)COc2ccccc2)c(C(N)=O)c1 | 24.5%
18 | Cn1c2ccccc2c2nn(Cc3ccccc3)c(=O)nc21 | 97.7%
19 | CCCCNNC(=O)c1ccc(Br)cc1 | 40.9%
20 | Cc1nc2cc(Nc3nc(Nc4ccc(F)cc4)nc(-c4cccs4)n3)ccc2n1Cc1ccccc1 | 18%

Row | Structure (SMILES) | growth
21 | Cc1ccc(C2SCC(=O)N2NC(=O)c2[nH]c3ccc(F)cc3c2-c2ccccc2)cc1 (stereo not given) | 76.1%
22 | O=S(=O)(OCCO)c1ccccc1 | 100%
23 | Cc1ccc(S(=O)(=O)N2CCc3ccc(O)c4c3C2CCc2ccccc2-4)cc1 (stereo not given) | 76.5%
24 | Cc1nc2cc(Nc3nc(N4CCOCC4)nc(N4CCN(C)CC4)n3)ccc2n1Cc1ccccc1 | 93%
25 | Clc1ccc(C2=NN(c3ccccc3)[C@H](c3cn(-c4ccccc4)nc3-c3ccccc3)C2)cc1 | 118%
26 | COc1cccc(OC)c1OC(=O)c1ccccc1 | 91.7%
27 | CCSc1nnc2c3cc(Br)ccc3n(C)c2n1 | 92.7%
28 | Cc1nn(-c2ccccc2)c2nc3nc4c(c(N)c3c(-c3ccc(Cl)cc3)c12)CCCC4 | -15.3% (active)
29 | Cc1ccc(S(=O)(=O)N(c2ccc(Cl)cc2)c2ccc(Br)cc2C(=O)O)cc1 | 104%
30 | Cc1ccc2c(c1)c(Sc1ccc(C(=O)NO)cc1)c1n2CN(C)CC1 | 5.05% (active)
31 | COc1cc(CNCCCN2C(=O)c3ccc4c5c(ccc(c35)C2=O)C(=O)N(CCCNCc2cc(OC)c(OC)c(OC)c2)C4=O)cc(OC)c1OC | -3.1% (active)
32 | CCCCCCCCCCCC(=O)[O][Sn]([CH2]CCC)([CH2]CCC)[CH2]CCC | -42.7% (active)
33 | COc1cc(NC(=O)COc2ccccc2)c(C(N)=O)cc1OC | 23.3%
34 | C=CC(=O)N1CC2(CCC(n3nc(-c4ccc(Oc5ccccc5)cc4)c4c(N)ncnc43)CC2)C1 | -23.2% (active)
35 | CC(=O)OC[C@H](O)[C@@]1(O)CC[C@H]2[C@@H]3CCC4=CC(=O)CC[C@]4(C)[C@H]3[C@@H](O)C[C@@]21C | 99.9%
36 | Cc1ccc(S(=O)(=O)N2CCc3ccc(O)c4c3C2Cc2cc(Cl)ccc2-4)cc1 (stereo not given) | 18.9%
37 | COc1cc(/C=C/C(=O)C(=Cc2ccc(F)c(F)c2)C(=O)/C=C/c2ccc(O)c(OC)c2)ccc1O | 18.2%
38 | CCOC(=O)c1cc2c(n(C)c1=O)-c1cnn(-c3ccc(OC)cc3)c1CC2 | 87.2%
39 | Cc1ccc(S(=O)(=O)N2CCc3ccc(O)c4c3C2Cc2ccc3c(c2-4)OCO3)cc1 (stereo not given) | 14.8%
40 | O=C(Nc1nc2ccccc2[nH]1)C(=O)Nc1nc2ccccc2[nH]1 | 89.6%
